Our source for the Inhibition values is ChEMBL document CHEMBL4513135, “CO-ADD screening of IQOG CSIS (Spain) compounds”.

Entries with a potency or affinity are not part of this list.

Assay [1] has as its system Staphylococcus aureus. Conditions: Concentration 32 ug.mL-1; ASSAY_TEST Inhibition of Bacterial Growth; detection method Absorption (OD600); MEDIA CAMHB; plate type 384well; NBS; CORNING #3640; time 18 hr.
Assay [2] relates to Escherichia coli. Conditions: Concentration 32 ug.mL-1; ASSAY_TEST Inhibition of Bacterial Growth; detection method Absorption (OD600); MEDIA CAMHB; plate type 384well; NBS; CORNING #3640; time 18 hr.

Regarding `CN(C)c1nc(N)c(C#N)c(-c2ccccc2)c1C#N`, the Inhibition in assay [1] came out at 7.52%; in assay [2] it was 0.57%.

As for `C#CCN(C)c1nc(N(C)CC#C)c(C#N)cc1C#N`, the values for the Inhibition in assay [1] and in assay [2] were 20.85% and -13.82%, respectively.

Turning to `CN(Cc1cn(Cc2ccccc2)nn1)Cc1cc2cc(OCCCC3CCN(Cc4ccccc4)CC3)ccc2n1C`, the Inhibition in assay [1] was 10.05%; in assay [2] it was -17.67%.

Take `O[C@H]1CC[C@H](NCc2ccccc2)CC1`: the figures for the Inhibition in assay [1] and in assay [2] were 21.55% and -7.34%, respectively.

On to `CCOC(=O)C1=C(C)Nc2nc3c(c(N)c2C1c1ccc([N+](=O)[O-])cc1)CCCC3.Cl` (stereo not given), for which the Inhibition in assay [1] is given as 34.25%; in assay [2] it was -22.43%.

Consider `C#CCN(C)c1ncc(C#N)c(N)n1`, for which the Inhibition in assay [1] is on record as 39.34%; in assay [2], -4.49%.

On to `N#CC1(Br)C(=N)Oc2ccc3ccccc3c2C1c1cccc([N+](=O)[O-])c1` (stereo not given), for which the Inhibition was 22.75% in assay [1] and -22.9% in assay [2].

With `C#CCN(C)c1nc(NCCCCC2CCN(Cc3ccccc3)CC2)c(C#N)cc1C#N`, the Inhibition in assay [1] is given as 0.89%; in assay [2], -7.65%.

Take `Nc1c2c(nc3c1C(c1c(Cl)cccc1Cl)c1ccc4ccccc4c1O3)CCCC2` (stereo not given): the figures for the Inhibition in assay [1] and in assay [2] were 2.04% and 3.11%, respectively.

With `Cn1cc(C(=O)NN)c2ccccc21`, the Inhibition in assay [1] turned out to be 4.01%; in assay [2] it was 20.35%.

As for `COc1cc(CCC(N)=O)ccc1O`, the Inhibition in assay [1] was 8.5%; in assay [2], 5.11%.

For `N#Cc1c(N)nc(NC2CCN(Cc3ccccc3)CC2)c(C#N)c1-c1ccccc1`, the Inhibition is 33.89% in assay [1] and -2.79% in assay [2].

As to `N#Cc1cc(C#N)c(N2CCC(O)CC2)nc1N`, the Inhibition was 5.78% in assay [1] and -26.11% in assay [2].

Regarding `O=Cc1ccc(OCCO[N+](=O)[O-])cc1`, the values for the Inhibition in assay [1] and in assay [2] were 6.78% and 18.31%, respectively.

For the compound `CC(=O)O[C@H]1CC[C@H](NC(=O)c2ccccc2)CC1`, the Inhibition is recorded as 27.4% in assay [1] and -7.44% in assay [2].

As to `N#CC1(Br)C(=NBr)Oc2c(ccc3ccccc23)C1c1ccccc1[N+](=O)[O-]` (stereo not given), the Inhibition is listed as 52.21% in assay [1] and -16.66% in assay [2].

Consider `COc1nc(NC(C)=O)c(C#N)c(-c2ccccc2)c1C#N`, for which the Inhibition in assay [1] is on record as 21.1%; in assay [2] it was -7.58%.

For the compound `Cc1ccc(S(=O)(=O)N[C@H]2CC[C@H](O)CC2)cc1`, the values for the Inhibition in assay [1] and in assay [2] were 22.82% and -6.91%, respectively.

In the case of `Cc1cc(Br)cc(C)c1NC=C(C#N)C#N`, the figures for the Inhibition in assay [1] and in assay [2] were 7.73% and 12.6%, respectively.

Turning to `CC1=C(C(=O)N2[C@@H]3C[C@H]4CCC3(CS2(=O)=O)C4(C)C)C(c2ccccc2)C(C#N)=C(N)O1` (stereo not given in full), the Inhibition is on record as -1.02% in assay [1] and 15% in assay [2].

Turning to `C#CCN(C)c1cc(Cl)nc(N)n1`, the Inhibition was 26.35% in assay [1] and -8.33% in assay [2].

For `N#C/C(=C\c1ccccc1Cl)C(=O)c1ccccc1`, the Inhibition is reported as 33.12% in assay [1] and 20.31% in assay [2].

Take `Cc1ccc(C(O)SNNc2nc(C)nc3c2c(C)nn3-c2ccccc2)cc1` (stereo not given): the Inhibition in assay [1] came out at 4.03%; in assay [2], 5.46%.

On to `COc1ccc2c(c1)cc(C(=O)Nc1ccccc1)n2C`, for which the Inhibition is listed as 20.93% in assay [1] and -8.29% in assay [2].

Take `COc1ccc(CNNC(=O)c2cc3ccccc3[nH]2)cc1O`: the Inhibition worked out at 5.63% in assay [1] and 2.63% in assay [2].

As for `C#CCNc1nc(NC2CCN(Cc3ccccc3)CC2)c(C#N)cc1C#N.Cl`, the Inhibition in assay [1] is recorded as -1.55%; in assay [2], -6.24%.

As to `N#CC1(Br)C(=NBr)Oc2c(ccc3ccccc23)C1c1cccc([N+](=O)[O-])c1` (stereo not given), the results for the Inhibition in assay [1] and in assay [2] were 34.66% and -14.11%, respectively.

As for `COc1ccc(-c2cc(-c3cc4ccc(OC)cc4nc3Cl)cc(=O)[nH]2)cc1`, the Inhibition is given as 18.65% in assay [1] and -13.67% in assay [2].

Consider `CCC(CC)NNC(=O)c1cc2ccccc2n1C`, for which the Inhibition in assay [1] is listed as 11.92%; in assay [2], 13.68%.

`CC1CN(C)c2c(C#N)c(-c3ccccc3)c(C#N)c(=N)n21` (stereo not given): the Inhibition is 26.27% in assay [1] and -6.63% in assay [2].

Take `Cc1cnc2ccc(Br)cn12`: the Inhibition in assay [1] was determined as 2.9%; in assay [2] it was 6.35%.

As for `C=C1CN(C)c2c(C#N)cc(C#N)c(=N)n21`, the Inhibition in assay [1] is listed as 13.03%; in assay [2], -14.43%.

In the case of `COc1ccc(C=C2N=C(c3ccccc3)OC2=O)cc1`, the Inhibition in assay [1] is 12.56%; in assay [2] it was 14.02%.

For the compound `Nc1c2c(nc3ccc([N+](=O)[O-])cc13)CCCC2`, the Inhibition is 53.1% in assay [1] and 1.31% in assay [2].

Consider `CC(=O)Oc1cccc(C=C2N=C(c3ccccc3)OC2=O)c1`, for which the Inhibition in assay [1] was determined as 11%; in assay [2], 13.2%.

Take `O=C(NNCCc1ccccc1)c1cc2ccccc2[nH]1`: the figures for the Inhibition in assay [1] and in assay [2] were -6.37% and -5.83%, respectively.

With `COc1ccccc1C1c2c(ccc3ccccc23)OC(=N)C1(Br)C#N` (stereo not given), the Inhibition in assay [1] is 32.97%; in assay [2], -9.16%.

Consider `N#CC1=C(N)Oc2c(ccc3ccccc23)C1c1ccc(O)cc1` (stereo not given), for which the Inhibition is given as 21.57% in assay [1] and -18.15% in assay [2].

`Nc1n[nH]c2c1C(c1ccccc1)CC(=O)N2` (stereo not given): the Inhibition in assay [1] was 40.09%; in assay [2], -4.9%.

On to `N#CC1=C(Cl)Oc2c(ccc3ccccc23)C1c1ccccc1[N+](=O)[O-]` (stereo not given), for which the results for the Inhibition in assay [1] and in assay [2] were 15.73% and -14.23%, respectively.

As a reminder, the Inhibition is the drop in the measured response relative to a control, in per cent.
